# Experimental data published in the supplement of paper PMC8728848.
# The full list was thinned out, with the strongest signals kept by preference.
# B1: Epa9 (Candida glabrata), CAGL0A01386g (protein)
# chain: MGSSHHHHHHSSGLVPRGSHMDITPFAHYPRPEGCSSPPNAVSVGLHMDLYNYPYLYVKNPRTGFTNDTDSDADGETDGDSAGGIEGRAGQCWNPEYQDPNFPRYGYKKYGSFGSSDHVNGKISWDHNEFKEGCKPIMARLPTAYNYPAKITFSNFTMVLSGYFKPKSTGLYKFEIHADDFILFNFGSKNAFECCNREESIDNFGPYVAYAMWPNEADQELEVYLFEDSYYPIRLFYNNRDYHSKFMVGFYPPNTEEITYDFDGYLYMLDDTGNECKDSIRYKTVCDD
# Columns and labels:
# Test in all cases: glycan array binding signal (z-score within array); higher = stronger binding
# Conditions in all cases: glycan notation: IUPAC condensed, linker removed
# [1] = target: Fuc(a1-2)Gal(b1-3)GlcNAc(b1-3)[Fuc(a1-2)Gal(b1-3)GlcNAc(b1-6)]GalNAc
# In short: (§1)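 Columns mapping to the same glycan were averaged after glycan names were converted to IUPAC-condensed notation. The data come from 3228 arrays in the Consortium for Functional Glycomics database, limited to those with an available protein sequence. Binding is reported as a within-array Z-score averaged across arrays of one protein sequence and across linkers.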
# [2] = target: Fuc(a1-2)Gal(b1-4)[Fuc(a1-3)]GlcNAc(b1-3)Gal(b1-4)[Fuc(a1-3)]GlcNAc
# In short: as §1
# [3] = target: Fuc(a1-2)[Gal(a1-3)]Gal(b1-3)GlcNAc
# In short: as §1
# [4] = target: Fuc(a1-2)[Gal(a1-3)]Gal(b1-4)GlcNAc(b1-3)GalNAc
# In short: as §1
# [5] = target: Gal(a1-3)Gal(b1-4)Glc
# In short: as §1
# [6] = target: Gal(a1-3)Gal(b1-4)GlcNAc(b1-2)Man(a1-3)[Gal(a1-3)Gal(b1-4)GlcNAc(b1-2)Man(a1-6)]Man(b1-4)GlcNAc(b1-4)GlcNAc
# In short: as §1
# [7] = target: Gal(a1-4)Gal(b1-3)GlcNAc(b1-2)Man(a1-3)[Gal(a1-4)Gal(b1-3)GlcNAc(b1-2)Man(a1-6)]Man(b1-4)GlcNAc(b1-4)GlcNAc
# In short: as §1
# [8] = target: Gal(b1-2)Gal
# In short: as §1
# [9] = target: Gal(b1-3)GalNAc(a1-3)[Fuc(a1-2)]Gal(b1-4)Glc
# In short: as §1
# [10] = target: Gal(b1-3)GalNAc(b1-3)Gal(a1-4)Gal(b1-4)Glc
# In short: as §1
# [11] = target: Gal(b1-3)GalNAc(b1-4)Gal(b1-4)Glc
# In short: as §1
# [12] = target: Gal(b1-3)GlcNAc(b1-3)Gal(b1-3)GlcNAc
# In short: as §1
# [13] = target: Gal(b1-3)GlcNAc6S
# In short: as §1
# [14] = target: Gal(b1-3)[Fuc(a1-4)]GlcNAc(b1-2)Man(a1-3)[Gal(b1-3)[Fuc(a1-4)]GlcNAc(b1-2)Man(a1-6)]Man(b1-4)GlcNAc(b1-4)[Fuc(a1-6)]GlcNAc
# In short: as §1
# [15] = target: Gal(b1-4)GlcNAc(b1-2)Man(a1-6)[GlcNAc(b1-2)Man(a1-3)]Man(b1-4)GlcNAc(b1-4)GlcNAc
# In short: as §1
# [16] = target: Gal(b1-4)GlcNAc(b1-2)[Gal(b1-4)GlcNAc(b1-4)]Man(a1-3)[GlcNAc(b1-4)][Gal(b1-4)GlcNAc(b1-2)Man(a1-6)]Man(b1-4)GlcNAc(b1-4)GlcNAc
# In short: as §1
# [17] = target: Gal(b1-4)GlcNAc(b1-3)Gal(b1-4)GlcNAc(b1-2)Man(a1-3)[Gal(b1-4)GlcNAc(b1-3)Gal(b1-4)GlcNAc(b1-2)Man(a1-6)]Man(b1-4)GlcNAc(b1-4)GlcNAc
# In short: as §1
# [18] = target: Gal(b1-4)GlcNAc(b1-3)Gal(b1-4)GlcNAc(b1-3)Gal(b1-4)GlcNAc(b1-2)Man(a1-3)[Gal(b1-4)GlcNAc(b1-3)Gal(b1-4)GlcNAc(b1-3)Gal(b1-4)GlcNAc(b1-2)Man(a1-6)]Man(b1-4)GlcNAc(b1-4)[Fuc(a1-6)]GlcNAc
# In short: as §1
# [19] = target: Gal(b1-4)GlcNAc(b1-3)Gal(b1-4)GlcNAc(b1-3)Gal(b1-4)GlcNAc(b1-3)Gal(b1-4)GlcNAc(b1-2)Man(a1-3)[Gal(b1-4)GlcNAc(b1-3)Gal(b1-4)GlcNAc(b1-3)Gal(b1-4)GlcNAc(b1-3)Gal(b1-4)GlcNAc(b1-2)Man(a1-6)]Man(b1-4)GlcNAc(b1-4)GlcNAc
# In short: as §1
# [20] = target: Gal(b1-4)GlcNAc(b1-3)Gal(b1-4)GlcNAc(b1-3)Gal(b1-4)GlcNAc(b1-3)Gal(b1-4)GlcNAc(b1-2)Man(a1-3)[Gal(b1-4)GlcNAc(b1-3)Gal(b1-4)GlcNAc(b1-3)Gal(b1-4)GlcNAc(b1-3)Gal(b1-4)GlcNAc(b1-2)Man(a1-6)]Man(b1-4)GlcNAc(b1-4)[Fuc(a1-6)]GlcNAc
# In short: as §1
# [21] = target: Gal(b1-4)GlcNAc(b1-3)Gal(b1-4)GlcNAc(b1-3)Gal(b1-4)GlcNAc(b1-3)Gal(b1-4)GlcNAc(b1-2)[Gal(b1-4)GlcNAc(b1-3)Gal(b1-4)GlcNAc(b1-3)Gal(b1-4)GlcNAc(b1-3)Gal(b1-4)GlcNAc(b1-6)]Man(a1-6)[Gal(b1-4)GlcNAc(b1-3)Gal(b1-4)GlcNAc(b1-3)Gal(b1-4)GlcNAc(b1-3)Gal(b1-4)GlcNAc(b1-2)Man(a1-3)]Man(b1-4)GlcNAc(b1-4)[Fuc(a1-6)]GlcNAc
# In short: as §1
# [22] = target: Gal(b1-4)GlcNAc(b1-3)Gal(b1-4)GlcNAc(b1-3)Gal(b1-4)GlcNAc(b1-3)Gal(b1-4)GlcNAc(b1-3)Gal(b1-4)GlcNAc(b1-2)Man(a1-3)[Gal(b1-4)GlcNAc(b1-3)Gal(b1-4)GlcNAc(b1-3)Gal(b1-4)GlcNAc(b1-3)Gal(b1-4)GlcNAc(b1-3)Gal(b1-4)GlcNAc(b1-2)Man(a1-6)]Man(b1-4)GlcNAc(b1-4)GlcNAc
# In short: as §1
# [23] = target: Gal(b1-4)GlcNAc(b1-3)Gal(b1-4)GlcNAc(b1-3)Gal(b1-4)GlcNAc(b1-3)Gal(b1-4)GlcNAc(b1-3)Gal(b1-4)GlcNAc(b1-2)Man(a1-3)[Gal(b1-4)GlcNAc(b1-3)Gal(b1-4)GlcNAc(b1-3)Gal(b1-4)GlcNAc(b1-3)Gal(b1-4)GlcNAc(b1-3)Gal(b1-4)GlcNAc(b1-2)Man(a1-6)]Man(b1-4)GlcNAc(b1-4)[Fuc(a1-6)]GlcNAc
# In short: as §1
# [24] = target: Gal(b1-4)GlcNAc(b1-3)Gal(b1-4)GlcNAc(b1-3)Gal(b1-4)GlcNAc(b1-3)Gal(b1-4)GlcNAc(b1-3)Gal(b1-4)GlcNAc(b1-2)[Gal(b1-4)GlcNAc(b1-3)Gal(b1-4)GlcNAc(b1-3)Gal(b1-4)GlcNAc(b1-3)Gal(b1-4)GlcNAc(b1-3)Gal(b1-4)GlcNAc(b1-6)]Man(a1-6)[Gal(b1-4)GlcNAc(b1-3)Gal(b1-4)GlcNAc(b1-3)Gal(b1-4)GlcNAc(b1-3)Gal(b1-4)GlcNAc(b1-3)Gal(b1-4)GlcNAc(b1-2)Man(a1-3)]Man(b1-4)GlcNAc(b1-4)[Fuc(a1-6)]GlcNAc
# In short: as §1
# [25] = target: Gal(b1-4)GlcNAc(b1-3)Gal(b1-4)GlcNAc(b1-3)Gal(b1-4)GlcNAc(b1-3)Gal(b1-4)GlcNAc(b1-3)Gal(b1-4)GlcNAc(b1-3)Gal(b1-4)GlcNAc(b1-2)Man(a1-3)[Gal(b1-4)GlcNAc(b1-3)Gal(b1-4)GlcNAc(b1-3)Gal(b1-4)GlcNAc(b1-3)Gal(b1-4)GlcNAc(b1-3)Gal(b1-4)GlcNAc(b1-3)Gal(b1-4)GlcNAc(b1-2)Man(a1-6)]Man(b1-4)GlcNAc(b1-4)GlcNAc
# In short: as §1
# [26] = target: Gal3S(b1-4)[Fuc(a1-3)]Glc6S
# In short: as §1
# [27] = target: Gal4S6S(b1-4)GlcNAc
# In short: as §1
# [28] = target: Gal6S(b1-3)GlcNAc
# In short: as §1
# [29] = target: GalNAc(b1-3)Gal(a1-6)Gal(b1-4)Glc
# In short: as §1
# [30] = target: GalNAc(b1-3)GlcNAc
# In short: as §1
# [31] = target: GalNAc3S(b1-4)GlcNAc3S
# In short: as §1
# [32] = target: GlcA(b1-6)Gal
# In short: as §1
# [33] = target: GlcNAc(a1-4)Gal(b1-4)GlcNAc(b1-3)Gal(b1-4)GlcNAc(b1-3)Gal(b1-4)GlcNAc
# In short: as §1
# [34] = target: GlcNAc(b1-6)Gal(b1-4)GlcNAc
# In short: as §1
# [35] = target: GlcNAc(b1-6)GalNAc
# In short: as §1
# [36] = target: Kdn(a2-3)Gal(b1-3)GlcNAc
# In short: as §1
# [37] = target: Kdn(a2-3)Gal(b1-4)GlcNAc
# In short: as §1
# [38] = target: Man(a1-2)Man(a1-3)[Man(a1-2)Man(a1-6)]Man
# In short: as §1
# [39] = target: Neu5Ac(a2-3)Gal(b1-4)GlcNAc(b1-3)Gal(b1-4)GlcNAc(b1-3)GalNAc
# In short: as §1
# [40] = target: Neu5Ac(a2-3)Gal(b1-4)[Fuc(a1-3)]GlcNAc(b1-3)Gal
# In short: as §1
# [41] = target: Neu5Ac(a2-3)Gal(b1-4)[Fuc(a1-3)]GlcNAc(b1-3)Gal(b1-4)GlcNAc
# In short: as §1
# [42] = target: Neu5Ac(a2-3)Gal(b1-4)[Fuc(a1-3)]GlcNAc(b1-6)[Gal(b1-3)]GalNAc
# In short: as §1
# [43] = target: Neu5Ac(a2-3)[GalNAc(b1-4)]Gal(b1-4)Glc
# In short: as §1
# [44] = target: Neu5Ac(a2-6)Gal(b1-3)GlcNAc(b1-3)[Gal(b1-4)GlcNAc(b1-6)]Gal(b1-4)Glc
# In short: as §1
# [45] = target: Neu5Ac(a2-6)Gal(b1-4)GlcNAc(b1-2)Man(a1-3)[Man(a1-6)]Man(b1-4)GlcNAc(b1-4)GlcNAc
# In short: as §1
# [46] = target: Neu5Ac(a2-6)Gal(b1-4)GlcNAc(b1-3)[Neu5Ac(a2-6)Gal(b1-4)GlcNAc(b1-6)]GalNAc
# In short: as §1
# [47] = target: Neu5Ac(a2-6)Gal(b1-4)GlcNAc(b1-6)[Gal(b1-3)GlcNAc(b1-3)]Gal(b1-4)Glc
# In short: as §1
# [48] = target: Neu5Ac(a2-6)GalNAc(b1-4)GlcNAc
# In short: as §1
# [49] = target: Neu5Gc(a2-6)GalNAc
# In short: as §1
binder,measurement,setting,value
B1,glycan array binding signal (z-score),[1],-0.296
same,glycan array binding signal (z-score),[2],-0.521
same,glycan array binding signal (z-score),[3],-0.32
same,glycan array binding signal (z-score),[4],-0.304
same,glycan array binding signal (z-score),[5],0.746
same,glycan array binding signal (z-score),[6],4.07
same,glycan array binding signal (z-score),[7],4.05
same,glycan array binding signal (z-score),[8],0.38
same,glycan array binding signal (z-score),[9],1.58
same,glycan array binding signal (z-score),[10],1.98
same,glycan array binding signal (z-score),[11],4.13
same,glycan array binding signal (z-score),[12],-0.11
same,glycan array binding signal (z-score),[13],-0.028
same,glycan array binding signal (z-score),[14],-0.377
same,glycan array binding signal (z-score),[15],0.1
same,glycan array binding signal (z-score),[16],1.34
same,glycan array binding signal (z-score),[17],1.3
same,glycan array binding signal (z-score),[18],3.45
same,glycan array binding signal (z-score),[19],4.82
same,glycan array binding signal (z-score),[20],4.74
same,glycan array binding signal (z-score),[21],5.31
same,glycan array binding signal (z-score),[22],5.73
same,glycan array binding signal (z-score),[23],5.38
same,glycan array binding signal (z-score),[24],6.29
same,glycan array binding signal (z-score),[25],4.6
same,glycan array binding signal (z-score),[26],-0.318
same,glycan array binding signal (z-score),[27],-0.491
same,glycan array binding signal (z-score),[28],-0.361
same,glycan array binding signal (z-score),[29],-0.468
same,glycan array binding signal (z-score),[30],-0.486
same,glycan array binding signal (z-score),[31],-0.441
same,glycan array binding signal (z-score),[32],-0.198
same,glycan array binding signal (z-score),[33],-0.462
same,glycan array binding signal (z-score),[34],0.361
same,glycan array binding signal (z-score),[35],-0.467
same,glycan array binding signal (z-score),[36],-0.454
same,glycan array binding signal (z-score),[37],-0.394
same,glycan array binding signal (z-score),[38],-0.635
same,glycan array binding signal (z-score),[39],-0.387
same,glycan array binding signal (z-score),[40],-0.474
same,glycan array binding signal (z-score),[41],-0.253
same,glycan array binding signal (z-score),[42],-0.217
same,glycan array binding signal (z-score),[43],-0.447
same,glycan array binding signal (z-score),[44],0.392
same,glycan array binding signal (z-score),[45],-0.06
same,glycan array binding signal (z-score),[46],-0.357
same,glycan array binding signal (z-score),[47],-0.304
same,glycan array binding signal (z-score),[48],-0.519
same,glycan array binding signal (z-score),[49],-0.467
